In all, about 340,000 compounds went through this assay and about 2,100 (0.62%) were called active.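 Rule for the calls: active = first-screen hits whose inhibition reached a set limit at any dose in the follow-up dose series; inconclusive = inhibition above the set first-screen limit but never retested; inactive = the rest.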 These entries were drawn from the full list. Measured potencies and affinities stand elsewhere.
Molecular target: Rac GTPase-activating protein 1 (Homo sapiens) (UniProt Q9H0H5)
Assay: MgcRacGAP GTPase-activating activity inhibitors, confirmation, biochemical, ADP Hunter fluorescence, primary and confirmatory (AID 624330);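 note: fluorescence reports GDP produced by GAP-driven GTP hydrolysis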
Conditions: MgcRacGAP-stimulated Rac1 GTP hydrolysis, at 30 µM, stronger effect = higher value, GST-tagged Rac1 F28L mutant substrate

Rac GTPase-activating protein 1 (Homo sapiens), sequence (Q9H0H5 whole entry, looked up): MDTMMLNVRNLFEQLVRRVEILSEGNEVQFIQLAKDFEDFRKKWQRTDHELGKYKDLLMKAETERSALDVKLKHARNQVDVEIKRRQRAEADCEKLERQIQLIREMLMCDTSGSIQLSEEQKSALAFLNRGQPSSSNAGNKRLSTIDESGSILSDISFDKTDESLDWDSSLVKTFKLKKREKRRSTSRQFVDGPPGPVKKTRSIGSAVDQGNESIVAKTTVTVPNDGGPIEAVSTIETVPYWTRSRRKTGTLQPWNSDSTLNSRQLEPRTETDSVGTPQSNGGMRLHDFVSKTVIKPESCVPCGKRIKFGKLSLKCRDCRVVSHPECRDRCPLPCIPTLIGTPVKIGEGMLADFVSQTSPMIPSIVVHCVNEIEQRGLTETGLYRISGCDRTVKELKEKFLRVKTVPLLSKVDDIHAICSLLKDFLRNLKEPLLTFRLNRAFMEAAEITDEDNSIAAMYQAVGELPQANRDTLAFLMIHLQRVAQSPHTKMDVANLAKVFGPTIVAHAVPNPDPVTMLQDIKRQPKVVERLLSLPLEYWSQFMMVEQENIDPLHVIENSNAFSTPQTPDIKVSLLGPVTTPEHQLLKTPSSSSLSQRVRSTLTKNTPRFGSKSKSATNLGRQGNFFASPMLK

inhibition, inactive:
Cc1ccc(S(=O)(=O)N(CC(=O)N2CCOCC2)c2ccccc2F)cc1 2.11%, Oc1ccc(-c2nc3ccccc3s2)cc1 15.1%, COc1ccc(-c2nc3ccccc3s2)cc1O 11.7%, COc1ccc(-c2nc3ccccc3s2)cc1NC(C)=O -7.89%, Oc1cccc(-c2nc3ccccc3s2)c1 8.24%, Cc1ccc(OCC(=O)N(Cc2cccc(F)c2)C2CCS(=O)(=O)C2)cc1 (centres undefined) 8.85%, O=C(Nc1ccccc1SC(=O)c1ccccc1)c1ccccc1 18.6%, COc1ccc(C(=O)Sc2nncc3ccccc23)cc1 -1.75%, CCc1nc2ccccc2c(C(=O)OCC(=O)N(C)Cc2ccccc2)c1C 3.21%, CSCC(=O)Nc1cc(C)on1 -9.86%, CCCCN(C)CCC(=O)Nc1ccc2c(c1)CCC2 6%, CCN(CC)CCNC(=O)c1ccc(NC(=O)c2ccc3c(c2)CCC3)cc1 3.69%, CCN(CC(=O)Nc1ccc(NC(C)=O)cc1)CC(=O)Nc1cc(C)on1 5.22%, O=C(NCc1ccccn1)Nc1cccc(F)c1 7.66%, C=CCN(CC=C)c1ncnc2[nH]ncc12 0.33%, COc1cc(C)c(S(=O)(=O)Nc2ccccc2F)cc1C 0.77%, CCn1nc(C(=O)NCc2nnc3ccccn23)c2ccccc2c1=O 2.43%, CCOC(=O)C1CN(S(=O)(=O)c2ccc(OC)cc2)c2cc(S(=O)(=O)CC)ccc2O1 (centres undefined) -8.53%, CC1=NN(C(N)=S)C(=O)C1N=Nc1ccc(Br)cc1 (centres undefined) 12.4%, CC1=NN(C(N)=S)C(=O)C1N=Nc1ccc(Cl)cc1 (centres undefined) 13.3%, CCC(C)NC(=O)CS(=O)Cc1nc(-c2cccc(C)c2)oc1C (centres undefined) 2.8%, CCn1cc(C(=O)N2CCN(c3ccccn3)CC2)c2cc(OC)c(OC)cc2c1=O -4.67%, CC1=C(C(N)=O)C(c2ccc(Cl)c(Cl)c2)n2ncnc2N1 (centres undefined) 3.56%, Cn1c(N2CCOCC2)c(C=O)c2ccccc21 8.54%, CN1CCN(c2c(/C=N/O)c3ccccc3n2C)CC1 28.5%, O=C(Nc1ccc(C(=O)O)cc1)/C(=C\c1ccco1)NC(=O)c1ccc(Br)cc1 18.2%, COc1ccc2c3c(cccc13)OC2=O 5.25%, COc1ccc2c3c(cccc13)C(=O)N(O)C2=O 1.13%, COc1ccc(CCNC(=O)c2nnc(Cc3c(F)cccc3Cl)o2)cc1OC 3.35%, O=C1OC(Cc2ccccc2)C(c2ccccc2)C1=O (centres undefined) 3.8%, O=C1N[C@H](Cc2ccccc2)CO1 3.86%, COc1ccc(Br)cc1C(=O)Nc1cccc(-c2nnc(-c3ccco3)o2)c1 -5.03%, COc1ccc(NC(=O)c2ccc(OC(F)F)cc2)cc1Cl -1.44%, O=C(O)c1cc(N/N=C/c2c[nH]c3ccccc23)ccc1Cl 23.8%, COc1ccc(C(=O)N/N=C/c2c[nH]c3ccccc23)cc1 16.4%, COc1ccc2c(/C=N/NS(=O)(=O)c3ccc(C)cc3)c[nH]c2c1 11.2%, O=C(O)c1ccc(S(=O)(=O)NN=Cc2c[nH]c3ccccc23)cc1 14.2%, COc1ccc(S(=O)(=O)N2CCCCC2)cc1NC(=O)CCc1cc(OC)c(OC)c(OC)c1 2.57%, O=C(COC(=O)Cc1c(Cl)cccc1Cl)Nc1ccccc1-c1ccccc1 1.56%, CC1(C)CC(=O)C(Sc2ccccc2)=C(O)C1 -4.47%, O=C(O)C1CC(c2ccccc2)=Nc2ccccc2S1 (centres undefined) 6.83%, CCOC(=O)Nc1ccc2c(c1)nc1n2CCN(CCOC)C1 8.24%, NS(=O)(=O)c1ccc(NC(=O)CSc2nc3c(c(=O)[nH]2)CCCC3)cc1 6.37%, CCN(CC(=O)NCc1ccc(F)cc1)C(=O)CN1CCN(c2ccccc2OC)CC1 2.73%, COc1ccc(CNC(=O)CN2CCN(c3ccc(F)cc3)CC2)cc1 6.2%, CCOc1ccccc1NC(=O)Cn1cnc2c(cnn2-c2ccc(C)c(C)c2)c1=O 9.09%, CC[C@@]1(C(=O)OC)N[C@H](CN(C)C(=O)c2ccc(F)cc2)[C@@H]2C(=O)N(Cc3ccccc3)C(=O)[C@@H]21 1.15%, CC(C)Cc1nnc(NC(=O)CCC(=O)NCCc2ccc(Cl)cc2)s1 4.94%, C[C@]12CC[C@@H]3c4ccc(O)cc4CC[C@H]3[C@@H]1CCC2=O 9.39%, CC12CCC3c4ccc(O)cc4CCC3C1CCC2=O (centres undefined) 5.82%, CC(O)Cn1c(N2CCCC2)nc2c1c(=O)[nH]c(=O)n2C (centres undefined) 4.91%, O=[N+]([O-])c1ccc2nc(C3CCCCC3)[nH]c2c1 6.17%, Cc1nc2ccc(-c3nc4cc(N)ccc4o3)cc2[nH]1 4.01%, O=[N+]([O-])c1ccc2nc(-c3ccc(Cl)cc3)[nH]c2c1 9.26%, Clc1ccc(-c2nc3ccncc3[nH]2)cc1 -13.9%, c1cncc(-c2nc3cc4ccccc4cc3[nH]2)c1 21.6%, c1cncc(-c2nc3ccccc3[nH]2)c1 3.11%, Cc1nc2ccc(-c3nc4ccccc4[nH]3)cc2[nH]1 22.2%, Cc1ccc2nc(C3CCCCC3)[nH]c2c1 9.42%, C=CCNC(=S)NNC(=O)c1ccc2c(c1)OCO2 4.79%, CC(NC(=O)C(=O)N1CCOCC1)C(c1cccs1)N1CCN(c2ccccc2)CC1 (centres undefined) 11%, CC1CCCN(C(=O)C2CCN(S(=O)(=O)c3ccc4c(c3)CC(C)N4C(=O)C3CC3)CC2)C1 (centres undefined) -0.15%, COc1ccc(CNC(=O)C(NS(=O)(=O)c2ccc3c(c2)CCCN3C(C)=O)C(C)C)cc1 (centres undefined) 6.24%, COc1cccc(CNC(=O)CCS(=O)(=O)c2ccc3c(c2)NC(=O)CS3)c1 6.72%

Reference: PubChem BioAssay AID624330 (Southern Research Specialized Biocontainment Screening …, 2012)
